This is part of a sample that, as a whole, favours compounds with a hit. Of some 83,000 tested, about 20% had one in any assay.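 Note: values are percent growth. 100 is the growth of untreated cells, values between 100 and 0 indicate rising inhibition; between -100 and 0 indicates cell death.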 Values without a mark were called inactive. Active and inactive are the calls of the source. How the source made its calls: active means growth percent below 10; inactive means the rest.

Test systems include SK-MEL-2 melanoma; EKVX NSCLC; SN12C renal; UO-31 renal; TK-10 renal; ACHN renal; CAKI-1 renal; A498 renal; CCRF-CEM leukemia; MOLT-4 leukemia; SR leukemia; RPMI-8226 leukemia; OVCAR-5 ovarian; OVCAR-4 ovarian; SK-OV-3 ovarian; IGROV1 ovarian; OVCAR-3 ovarian; HS 578T breast; NCI/ADR-RES ovarian; OVCAR-8 ovarian.
Holding throughout (assay): NCI-60 one-dose screen, 48 h (100 = growth as untreated, 0 = no growth, -100 = all killed)
Common to all, as to conditions: 10 µM unless noted

Regarding `COc1ccc(/C=C/c2ccc3ccccc3n2)c(OC)c1`, the growth in the assay with SK-MEL-2 melanoma was 48.3%; in the assay on EKVX NSCLC it was 79.3%; in the assay with SN12C renal, 80.1%; with UO-31 renal, 65.4%; in the assay with TK-10 renal, 111%; with ACHN renal it was 87%. In addition, the growth is 73.6% in the assay with CAKI-1 renal; 59.5% in the assay on A498 renal; 49% with CCRF-CEM leukemia; 58.3% in the assay on MOLT-4 leukemia; 29.4% in the assay with SR leukemia; 74.7% in the assay with RPMI-8226 leukemia. The growth in the assay with OVCAR-5 ovarian is 86.5%; in the assay with OVCAR-4 ovarian, 95.9%; with SK-OV-3 ovarian, 88.6%; in the assay on IGROV1 ovarian, 59.9%; in the assay on OVCAR-3 ovarian, 74%; in the assay with HS 578T breast, 85.5%. The growth with NCI/ADR-RES ovarian is 49.7%.

`C=C1CC[C@@H]2C(C)(C)[C@@H](O)CC[C@@]2(C)[C@@H]1COc1ccc2ccc(=O)oc2c1`: the growth in the assay with SK-MEL-2 melanoma was 88.3%; in the assay with EKVX NSCLC, 60.3%; in the assay with SN12C renal it was 74.9%; in the assay on UO-31 renal it was 52.6%; with TK-10 renal, 95%; in the assay with ACHN renal it was 80.1%. The growth is 73.5% in the assay on CAKI-1 renal; 68.9% with A498 renal; 60.8% in the assay on CCRF-CEM leukemia; 47.4% with MOLT-4 leukemia; 73.2% with SR leukemia; 50.7% in the assay with RPMI-8226 leukemia. The growth with OVCAR-8 ovarian is 83.4%; in the assay with OVCAR-5 ovarian, 117%; in the assay on SK-OV-3 ovarian, 112%; in the assay on IGROV1 ovarian, 95.3%; with OVCAR-3 ovarian it was 78.3%; in the assay on HS 578T breast, 101%. The growth with NCI/ADR-RES ovarian is 61.7%.

In the case of `CC/C=C\CCC/C=C1/C(=O)C=C[C@@H]1C/C=C\CCCC(=O)OC`, the growth with SK-MEL-2 melanoma is 87.3%; in the assay with EKVX NSCLC, 99.3%; in the assay on SN12C renal, 11.6%; in the assay on UO-31 renal, 69.8%; with TK-10 renal, 100%; with ACHN renal, 42.9%. Also, the growth in the assay with CAKI-1 renal is 54.1%; in the assay on A498 renal, 95.9%; in the assay with CCRF-CEM leukemia, 3.2% (active); in the assay with MOLT-4 leukemia it was 3.52% (active); in the assay on SR leukemia, 2.36% (active); in the assay on RPMI-8226 leukemia it was 1.41% (active). The growth in the assay on OVCAR-8 ovarian was 14.2%; in the assay on OVCAR-5 ovarian, 73.5%; in the assay with SK-OV-3 ovarian, 119%; in the assay on IGROV1 ovarian, 84.2%; with OVCAR-3 ovarian, 26.7%; in the assay with HS 578T breast it was 37.2%. Besides, the growth in the assay with NCI/ADR-RES ovarian is 25.9%.

As for `C=C(CNCCO)[C@@H]1CC[C@]2(CO)CC[C@]3(C)[C@H](CC[C@@H]4[C@@]5(C)CCC(N)C(C)(C)[C@@H]5CC[C@]43C)[C@@H]12` (stereo partly specified), the growth in the assay with SK-MEL-2 melanoma is -29.2% (active); in the assay on EKVX NSCLC it was 72%; in the assay on SN12C renal, 71.7%; in the assay on UO-31 renal it was 81.7%; in the assay on TK-10 renal, 68.9%; in the assay on ACHN renal it was 97.5%. Also, the growth is 54.1% with CAKI-1 renal; 81.7% in the assay with A498 renal; 1.11% (active) in the assay with CCRF-CEM leukemia; 8.81% (active) in the assay on MOLT-4 leukemia; -23.1% (active) with SR leukemia; -35.3% (active) with RPMI-8226 leukemia. In addition, the growth with OVCAR-5 ovarian is 81.6%; with OVCAR-4 ovarian, 64.6%; in the assay with SK-OV-3 ovarian, 95.2%; in the assay on IGROV1 ovarian, 65.3%; with OVCAR-3 ovarian, 69.4%; with HS 578T breast, 51%. Besides, the growth with NCI/ADR-RES ovarian was 94.8%.

Consider `COc1ccc(/C=C(/c2ccccc2)[N+](=O)[O-])c(OC)c1`, for which the growth is -6.4% (active) in the assay on SK-MEL-2 melanoma; 36.2% with EKVX NSCLC; -20.5% (active) with SN12C renal; -97.6% (active) with UO-31 renal; -26% (active) in the assay on TK-10 renal; -72.4% (active) in the assay with ACHN renal. Besides, the growth in the assay on CAKI-1 renal was -25.5% (active); in the assay with A498 renal it was 51.5%; in the assay on CCRF-CEM leukemia, 7.93% (active); in the assay with MOLT-4 leukemia it was 6.93% (active); in the assay on SR leukemia it was 6.7% (active); in the assay on RPMI-8226 leukemia, 1.5% (active). For the same compound, the growth in the assay with OVCAR-5 ovarian is -9.82% (active); in the assay on SK-OV-3 ovarian, 42.7%; in the assay with IGROV1 ovarian it was -35.9% (active); in the assay on OVCAR-3 ovarian, -80.6% (active); in the assay with HS 578T breast, 46.1%; with NCI/ADR-RES ovarian, -4.93% (active).

Regarding `COc1cc(/C=C/C(=O)/C=C(O)/C=C/c2ccc(OC(=O)C34CC5CC(CC(C5)C3)C4)c(OC)c2)ccc1OC(=O)C12CC3CC(CC(C3)C1)C2`, the growth is 101% in the assay with SK-MEL-2 melanoma; 101% in the assay on EKVX NSCLC; 95.5% with SN12C renal; 69.3% with UO-31 renal; 97% in the assay with TK-10 renal; 99% with ACHN renal. Further, the growth was 91.3% in the assay on CAKI-1 renal; 102% with A498 renal; 103% in the assay on CCRF-CEM leukemia; 116% in the assay with MOLT-4 leukemia; 120% in the assay on SR leukemia; 105% in the assay with RPMI-8226 leukemia. For the same compound, the growth with OVCAR-5 ovarian was 97.1%; in the assay on OVCAR-4 ovarian, 104%; in the assay with SK-OV-3 ovarian, 114%; in the assay on IGROV1 ovarian, 92.5%; with OVCAR-3 ovarian, 109%; in the assay on HS 578T breast, 94.2%. The growth with NCI/ADR-RES ovarian was 104%.

Turning to `CS(=O)(=O)Nc1cc(-c2ccc3ncc(C#N)c(Nc4ccc(F)c(Cl)c4)c3c2)cnc1Cl`, the growth in the assay on SK-MEL-2 melanoma is -59.9% (active); in the assay on EKVX NSCLC it was -3.93% (active); in the assay with SN12C renal, 18.2%; in the assay with UO-31 renal, -6.94% (active); with TK-10 renal it was -21.6% (active); in the assay with ACHN renal it was 10.2%. For the same compound, the growth in the assay with CAKI-1 renal was 4.91% (active); in the assay on A498 renal, -83.6% (active); in the assay on CCRF-CEM leukemia, 0.41% (active); in the assay with MOLT-4 leukemia, -22.5% (active); with SR leukemia it was -0.801% (active); with RPMI-8226 leukemia, -38.5% (active). Moreover, the growth in the assay on OVCAR-8 ovarian is 4.09% (active); in the assay on OVCAR-5 ovarian it was 6.33% (active); with SK-OV-3 ovarian, -25.7% (active); with IGROV1 ovarian it was -16.4% (active); with OVCAR-3 ovarian, -19.3% (active); in the assay with HS 578T breast, -17.7% (active). Besides, in the assay with NCI/ADR-RES ovarian, the growth is 21.9%.

As to `CNC1=C([N+](=O)[O-])C(c2ccc(OC)cc2)C(C#N)=C(c2cccs2)O1` (stereo unspecified), the growth in the assay with SK-MEL-2 melanoma is 119%; with EKVX NSCLC, 104%; in the assay on SN12C renal it was 105%; in the assay with UO-31 renal, 80.6%; in the assay on TK-10 renal, 124%; in the assay on ACHN renal, 109%. Also, the growth is 94.2% with CAKI-1 renal; 117% in the assay on A498 renal; 108% with CCRF-CEM leukemia; 101% with MOLT-4 leukemia; 112% in the assay on SR leukemia; 111% with RPMI-8226 leukemia. The growth is 108% in the assay with OVCAR-5 ovarian; 100% with OVCAR-4 ovarian; 110% with SK-OV-3 ovarian; 108% in the assay with IGROV1 ovarian; 99.4% with OVCAR-3 ovarian; 106% in the assay on HS 578T breast. Moreover, the growth in the assay on NCI/ADR-RES ovarian was 107%.

Source of the values: PubChem BioAssay (NCI).
